# ChEMBL document CHEMBL3988442, “University of Dundee, Small-Polar-MMV Screening Library” (2021)
# In all, about 48,000 compounds went through this assay and about 13,000 (27%) showed an effect of 50% or more. Some of the results follow.
# Test system: Wolbachia pipientis
# Assay: Anti-Wolbachia Cell-Based Screen
# Format: functional
# Design: scale not given: in the data most compounds retested in dose-response had high values
# Settings: 5 µM
row,Structure (SMILES),Percent Effect
1,COc1ccc(CNC(=O)Cc2csc(C(C)=O)c2)cc1,2.837%
2,O=C(NCCCNc1ccccn1)NCC1CCS(=O)(=O)C1 (centres undefined),10.33%
3,CCn1c(CN(C)C)nnc1C1CCN(Cc2ccccn2)CC1,2.831%
4,COc1cc(NCC(c2ccccn2)N2CCOCC2)ncn1 (centres undefined),-14.18%
5,Cc1cncc(C2CCCN(CC3CCC3)C2)n1 (centres undefined),105.7%
6,Cc1noc(C)c1CNCC1COCc2c(-c3ccsc3)nnn2C1.O=C(O)C(F)(F)F (centres undefined),0.4259%
7,CC(C)c1cc(C(=O)NCCn2nnc3ccccc32)no1,-3.58%
8,COCc1n[nH]c2c1CN(Cc1ccccn1)C2.O=C(O)C(F)(F)F,-21.53%
9,O=C(c1ccoc1)N1C[C@@H]2CN(c3ncccn3)C[C@@H]2C1,-12.12%
10,CC(C)NC(=O)C1CCc2nnc(CNC(=O)c3ccc(Cl)cc3Cl)n21 (centres undefined),98.13%
11,C[C@]1(O)CN(Cc2cscn2)CC[C@@H]1Oc1cccc(F)c1,131.8%
12,CN1CCCc2sc(C(=O)NCc3cccnc3)nc21,-7.154%
13,O=C(NCc1nnc2n1CCC2)N1CCC2(CCCCC2)CC1,10.88%
14,CCN(CCC(F)(F)F)C(=O)Nc1cccc(N2CCOCC2)c1,-10.51%
15,CNC(=O)[C@@H]1COC[C@H]2CN(C(=O)COc3ccccc3)C[C@H]21,-5.187%
16,CC(NC(=O)CCCn1cnc2ccccc2c1=O)c1ncn[nH]1 (centres undefined),135.6%
17,CSc1[nH]c(=O)c(C(=O)N2CCCC2c2cccs2)cc1C#N (centres undefined),109.4%
18,CCOC(=O)C1(CCOC)CCCN(Cc2nccn2CC)C1 (centres undefined),-2.653%
19,CC(=O)N1CCN(c2cc(-c3ccccc3)nc3c(C)c(C)nn23)CC1,-0.0371%
20,c1cnc(-c2cnc(N3CCSCC3)nc2C2CCCO2)cn1 (centres undefined),-3.576%
21,O=C1NCC(C(=O)N(Cc2ccc(C(F)(F)F)cc2)C2CC2)N1 (centres undefined),-7.127%
22,O=S1(=O)CCC(N(Cc2nc3ccccc3o2)Cc2cccs2)C1 (centres undefined),98.01%
23,CCCOc1ccc(CNC2CCCc3c2cnn3CC)cc1OC (centres undefined),1.181%
24,COCCN1CC2(CCC1=O)CCN(Cc1cc(F)ccc1Cl)CC2,8.376%
25,CC(C)(O)CCc1cccc(C(=O)N2CCC[C@H]2C(N)=O)c1,102.3%
26,Cc1nsc(NC2CCOC3(CCCC3)C2)n1 (centres undefined),-8.543%
27,COc1c(C)cnc(CN2CCC(N(C)S(C)(=O)=O)CC2)c1C,116.9%

row,Structure (SMILES),Percent Effect
1,CCc1nnc(NC(=O)c2ccc(C3CCCN3CC(C)C)s2)s1 (centres undefined),-1.663%
2,Cc1nn(C)c(C)c1CN(Cc1cccn1-c1ccccn1)C(C)C,-9.247%
3,CC(O)CN1CCC(CN(C)Cc2cccc(C#N)c2)CC1 (centres undefined),-3.336%
4,CS(=O)(=O)Cc1cccc(CNS(=O)(=O)c2ccc(F)c(F)c2)c1,-9.477%
5,O=C(NC1CC1)c1ccc(SCc2cscn2)cc1,-37.4%
6,CCCn1nc(-c2nc(COc3ccccc3)no2)ccc1=O,-3.247%
7,CCC(CC)NCC(c1ccccn1)N1CCOCC1 (centres undefined),8.316%
8,COCC1CC2(CCN(C(=O)c3ccccc3C)CC2)CN1C(C)C.O=C(O)C(F)(F)F (centres undefined),101.7%
9,CCN(C(=O)CNc1cc(C)c(F)cc1C(N)=O)C1CC1,-0.2217%
10,Cn1c(Cn2ccnc2)nnc1C1CCCN(C2CCCCC2)C1 (centres undefined),-3.14%
11,c1cc2nc(C3CCNCC3)nn2cc1NC1CCC1,109.6%
12,C[C@H](c1ccc(F)cc1)n1c(C2CCC2)n[nH]c1=O,13.77%
13,CCCS(=O)(=O)NC(C)C(=O)NCc1ccc(N2CCCC2)nc1 (centres undefined),3.443%
14,Cc1nc(NC(=O)NC2CC(=O)N(C)C2)nn1C (centres undefined),3.668%
15,Cn1ncc2c(NCC3CCS(=O)(=O)C3)nc(-c3ccncc3)nc21 (centres undefined),10.96%
16,CC(NC(=O)c1ccc(=O)n(C)c1)c1ccc(OCC2CC2)c(F)c1 (centres undefined),7.042%
17,Cc1ccc(NC(=O)CN[C@H](C(N)=O)C(C)C)cc1F,-36.68%
18,COCCN1CCCC2(CCN(C(=O)c3cnc(O)cn3)C2)C1=O (centres undefined),-81.96%
19,O=C(O)c1cccnc1CN1CCCCC1CCc1cccc(O)c1 (centres undefined),117.3%
20,CCN1C(=O)C2(CCOCC2)c2cc(NC(=O)c3csnn3)ccc21,5.242%
21,O=C(c1ccccn1)N1C[C@@H]2CC[C@H](C1)N(C(=O)c1ccsc1)C2,-66.93%
22,Nc1ncnc2c1ncn2[C@H]1CCN(Cc2ccsc2)CC[C@@H]1O,125.5%
23,CCCOc1ccc(NC(=O)NCCC(=O)N(C)C)cc1Cl,-12.35%
24,O[C@@H]1C[C@H]2CN(Cc3ccccc3Cl)[C@H](Cc3ccccc3)CN2C1,117.1%
25,Cc1cnn(CC2CCCCN2C(=O)c2ccc3[nH]c(=O)[nH]c3c2)c1 (centres undefined),108.3%
26,O=C(c1cc[nH]c(=O)c1)N1CCn2c(nnc2-c2ccccc2)C1,1.591%
27,NCC1CN(Cc2cn(CCC(N)=O)c3ccccc23)CCO1 (centres undefined),-15.16%
